FLuc modulator – inhibits or activates purified firefly luciferase, miR-21 counter-screen; P08659; Potency, µM (doses to about 57.5 µM), usual class: inhibitors; AID 588342; purified FLuc, Km substrates, luminescence inhibition; 360,000 compounds, 6.9% hits; also: nearly all actives have a fitted effect of over 55% in size
Target sequence (P08659 whole entry, looked up): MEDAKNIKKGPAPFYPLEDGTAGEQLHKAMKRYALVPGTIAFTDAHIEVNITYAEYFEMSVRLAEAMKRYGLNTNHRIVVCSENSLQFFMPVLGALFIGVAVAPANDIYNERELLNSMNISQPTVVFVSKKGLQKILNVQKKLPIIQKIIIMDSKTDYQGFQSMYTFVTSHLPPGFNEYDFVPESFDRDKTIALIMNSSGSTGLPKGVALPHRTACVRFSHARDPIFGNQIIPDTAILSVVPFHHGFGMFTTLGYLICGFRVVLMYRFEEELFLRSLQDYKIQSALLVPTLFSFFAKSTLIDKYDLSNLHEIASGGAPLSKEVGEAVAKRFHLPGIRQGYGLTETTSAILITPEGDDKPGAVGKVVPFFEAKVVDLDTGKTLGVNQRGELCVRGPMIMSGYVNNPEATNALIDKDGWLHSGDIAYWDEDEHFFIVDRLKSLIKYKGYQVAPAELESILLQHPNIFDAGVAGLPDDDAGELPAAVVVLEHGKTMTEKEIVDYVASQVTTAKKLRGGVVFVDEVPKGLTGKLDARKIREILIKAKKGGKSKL
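Purified P. pyralis luciferase (10nM final) with 10uM D-luciferin and 10uM ATP (Km levels) in 50mM Tris acetate pH 7.5, 10mM Mg acetate, 0.01% Tween-20, 0.05% BSA; qHTS 6-point titration, ~60 µM downward; luminescence read.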
Rab9 promoter act – Rab9 promoter activation. 320,000 compounds, 2.8% hits. Huh7 Rab9 promoter-luciferase reporter, luminescence, 24 h. Potency, µM (doses to about 9.22 µM), actives largely listed as activators; also: nearly all actives have a fitted effect of over 60% in size
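Cells were plated at 1500 per well in reduced-serum medium with 10% FBS and left 2 h. Compound in DMSO was then added for 24 h at 37 °C. Reporter signal was read by luminescence after 10 min with luciferase detection reagent.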
ELG1 genotox – genotoxicity induction in ELG1-luciferase HEK293T cells | HEK293T ELG1-luciferase reporter, luminescence, 16 h | Potency, µM (titrated, usually from 46 µM), hits mostly activators | 330,000 compounds, 1.3% hits; also: nearly all actives have a fitted effect of over 60% in size
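HEK293T cells expressing luciferase-tagged ELG1 were treated with compound or DMSO for 16 hr at 37°C. Luciferase activity was then read after 30 min with ONE-Glo at room temperature; rising signal flags genetic stress.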
Luc counter – blocks Kinase-Glo luciferase, a counter-screen artifact | Potency, µM (highest dose often 38.3 µM), hits mostly inhibitors | Q27757 | Kinase-Glo luciferase, ATP luminescence, 8 min | 200,000 compounds, 0.28% hits; also: nearly all actives have a fitted effect of over 60% in size
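Kinase-Glo luciferase light output from ATP and luciferin was measured with 10 uM ATP, within the enzyme's linear range. Buffer: 50 mM imidazole pH 7.2, 50 mM KCl, 7 mM MgCl2, 0.01% Tween 20, 0.05% BSA; luminescence read after 8 min at ambient temperature.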
NPC1 prom act – NPC1 promoter activation. 320,000 compounds, 2.4% hits. Huh7 NPC1 promoter luciferase reporter, 24 h. AID 485313. Potency, µM (titrated, usually from 9.22 µM), actives largely listed as activators; also: nearly all actives have a fitted effect of over 60% in size
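Quantitative HTS used a cell-based reporter: Huh7 cells stably bearing the NPC1 promoter upstream of luciferase were treated with compounds for 24 h, and promoter activation was read as luminescence.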
SMN2 splice up – enhancers of SMN2 splice variant expression; Potency, µM (doses to about 46.1 µM), hits mostly activators; HEK293 SMN2-luciferase splicing reporter, luminescence, 30-36 h; 210,000 compounds, 2.8% hits; also: nearly all actives have a fitted effect of over 55% in size
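HEK293 cells carry an SMN2 […]–luciferase reporter in which exon 7 inclusion puts luciferase in frame. Cells were plated 10-12 h before compound addition, then incubated 30-36 h at 37C. ONE-Glo luminescence was read; sodium butyrate at 4.5 mM final served as control.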
A number is an active result; n = inactive; u = inconclusive; x = no result given; [ ] = remark or other dose. An excerpt weighted towards active compounds, which were near 7.3% of everything screened. Calls follow the shape of the dose curve; as a rule, active = well fitted curve in the direction sought with a large enough effect; inconclusive = small, poorly fitted or top-dose-only effect, or another doubt; inactive = no such curve, though single readings can be large; an effect the other way counts as inactive or inconclusive.

SMILES	FLuc modulator	Rab9 promoter act	ELG1 genotox	Luc counter	NPC1 prom act	SMN2 splice up
CCS(=O)(=O)C1=NN2C(=N)/C(=C\c3ccc(OC(=O)c4ccco4)cc3)C(=O)N=C2S1	u	n	n	x	n	x
CN(C)C(=O)Oc1c(Cl)cc(Cl)c2ccccc12	n	n	n	n	n	n
C/C=C1/C[N@@+]2(C)CC[C@]34C(=C(C=O)[C@H]1C[C@H]32)Nc1ccccc14	x	x	x	x	x	n
COc1ccc(-c2cc(=O)c3cc(OCC(=O)OC(C)C)ccc3o2)cc1	1.9µM	x	x	x	x	n
CC1=NN(c2ccccc2)C(=O)C1/C=C1\C(=O)NC(=O)N(c2ccc(C)c(C)c2)C1=O (stereo not given)	15.1µM	n	n	n	n	n
C[C@@H]1CC[C@@]2(OC1)O[C@H]1[C@@H](O)[C@H]3[C@@H]4CC[C@H]5C[C@@H](O[C@@H]6O[C@H](CO)[C@H](O[C@@H]7O[C@H](CO)[C@@H](O)[C@H](O[C@@H]8OC[C@@H](O)[C@H](O)[C@H]8O)[C@H]7O[C@@H]7O[C@H](CO)[C@@H](O)[C@H](O[C@@H]8O[C@H](CO)[C@@H](O)[C@H](O)[C@H]8O)[C@H]7O)[C@H](O)[C@H]6O)[C@H](O)C[C@]5(C)[C@H]4CC[C@]3(C)[C@H]1[C@@H]2C	x	x	x	x	x	n
O=C(O)CCn1cc(C=C2C(=O)NC(=S)NC2=O)c(-c2cc3ccccc3oc2=O)n1	16.9µM	n	n	n	n	n
Nc1nc2c(ncn2[C@@H]2O[C@H](CO)[C@@H](O)[C@@H]2O)c(=[SH+])[nH]1.O=[N+]([O-])c1ccc(O)[c]([Hg])c1	x	x	x	2.82µM	x	n[9.22 µM]
COc1cccc(N2CCN(c3c4c(nc5nncn35)CCC4)CC2)c1	n	x	x	x	x	n
COc1ccc(-c2cc(C(=O)N3CCC4(CC3)OCCO4)c3ccccc3n2)cc1	2.13µM	u	n	x	n	x
NNCc1cccc(O)c1	2.7µM	n	n	n	n	n
O=C(O)c1cc[c]([Hg][S]c2ncnc3nc[nH]c23)cc1	x	x	x	n[7.66 µM]	x	n[9.22 µM]
O=[As](O)(O)c1ccc(N=Nc2ccc(O)cc2)cc1	13µM	n	n	n[7.66 µM]	n	n[9.22 µM]
CN=C=O	x	x	x	x	x	n
CC(=O)OC(CC(=O)O)C[N+](C)(C)C (stereo not given)	n	n	n	n	n	12.6µM
CN(C)C(=O)Oc1ccc(-c2nnco2)cc1	n	n	n	n	n	n
COc1cccc(NP(=O)(Oc2ccccc2)Oc2ccccc2)c1	n	n	n	x	n	x
Cc1ccc(-c2nn(Cc3ccccc3)cc2C=O)cc1	19µM	3.55µM	n	n	u	u
Cc1ccc(C(C)(C)NC(=O)C2CCC(=O)N(C3CCCCCC3)C2)cc1 (stereo not given)	15µM	3.2µM	u	x	u	x
C=CCn1c(O)c(C(C)=Nc2cc(OC)ccc2OC)c(=O)[nH]c1=O	n	n	23.1µM	n	n	n
CC1=C2C(=O)[C@@H]3[C@@H](CC=C4C[C@@H](O)CC[C@@]43C)[C@H]2CC[C@@]12O[C@H]1C[C@H](C)CN[C@H]1[C@@H]2C	x	x	x	n[7.66 µM]	x	n[9.22 µM]
Cc1nc2ccc(NC(=O)C3COc4ccccc4O3)cc2s1 (stereo not given)	12µM	u	u	x	u	x
NC1=NC([S][Hg][c]2ccc(N)cc2)c2ncn([C@@H]3O[C@H](CO)[C@@H](O)[C@@H]3O)c2N1 (stereo not given in full)	x	x	x	u	x	n[9.22 µM]
COc1cc(C=C2C(=O)NC(=O)NC2=O)ccc1OCc1ccc([N+](=O)[O-])cc1	9.5µM	n	21µM	n	n	u
Clc1cccc(SC2CCNCC2)n1	x	x	x	n	x	n
SMILES	FLuc modulator	Rab9 promoter act	ELG1 genotox	Luc counter	NPC1 prom act	SMN2 splice up
Cc1ccc(-c2nc(N3CCOCC3)s[n+]2-c2ccccc2)cc1	9.5µM	n	u	n	n	n
CN(CCOc1ccc(C=C2C(=O)NC(=O)NC2=O)cc1)c1ccccn1	u	n	n	n	n	n
CNC(=O)c1cccn(Cc2ccc(C(F)(F)F)cc2)c1=O	n	n	18.3µM	n	n	n
COc1cc2[nH]c(=O)n(Cc3ccc(C(=O)NC4CCCC4)cc3)c(=O)c2cc1OC	n	n	u	n	n	n
Cc1ccc2scc(N3CCN(C)CC3)c(=O)c2c1	12µM	x	x	x	x	x
CNC(=O)Oc1ccc2c(c1)C(=O)c1ccccc1CO2	10.7µM	n	n	n	n	n
CN(C)[C@@H]1C(=O)C(C(N)=O)=C(O)[C@]2(O)C(=O)C3=C(O)c4c(O)cccc4[C@](C)(O)[C@H]3C[C@@H]12	x	x	x	n[7.66 µM]	x	n[9.22 µM]
O=P(O)(OP(=O)(O)c1ccccc1)c1ccccc1 (tested in a mixture with another compound)	x	x	x	n[7.66 µM]	x	n[9.22 µM]
O=C(O)C[O][Sb][O]CC(=O)O	x	x	x	n[7.66 µM]	x	n[9.22 µM]
Cc1nc2ccc(NC(=O)c3ccc(Cl)s3)cc2s1	u	1.58µM	9.2µM	n	3.16µM	14.1µM
N#CC(C#N)=NNc1ccc([N+](=O)[O-])cc1	16.9µM	n	n	x	n	x
CCN(CC)C(=O)N[C@H]1C=C2c3cccc4[nH]cc(c34)C[C@@H]2N(C)C1	x	x	x	n	x	n
CN(C)C(=O)Oc1cccc(-c2cn3cc(Cl)ccc3n2)c1	3.01µM	u	n	n	u	11.2µM
COc1ccc(NC(=O)O/N=C/c2ccccc2)cc1	9.53µM	u	u	x	3.55µM	x
Oc1cc2c(cc1O)[C@H]1c3ccccc3CN[C@H]1CC2	x	x	x	n	x	n
O=c1[nH]c(=O)n(-c2cccc(F)c2)c(O)c1/C=C1\C=Nc2ccccc21	n	n	n	x	n	x
O=C(O)[C@@H]1[C@H](C(=O)O)[C@]2(Cl)C(Cl)=C(Cl)[C@@]1(Cl)C2(Cl)Cl	x	x	x	n[7.66 µM]	x	n[9.22 µM]
COc1ccccc1/C=C1\C(=O)NC(=S)N(c2ccccc2)C1=O	n	n	n	x	n	x
CCC(Oc1cc(Cl)ccc1Cl)C(=O)N1CCC2(CC1)OCCO2 (stereo not given)	10.7µM	1.78µM	u	x	0.891µM	x
CN1C(=O)C(=Cc2ccc(SC3CCCCC3)o2)C(=O)N(C)C1=O	17µM	n	n	n	n	n

Screening data deposited in PubChem by National Center for Advancing Translational Sciences (NCATS).
